# Assay results: article PMC5540273 (PLoS ONE, 2017)
# Values joined by “and” are separate entries in the source; they are usually repeats but may differ in a detail not shown here. Equal values may be shown once.
# Test system: FGR
# Conditions: concentration: 1 μM, replicates: in singlicate; 1 µM; n = 1
# 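Further: KINOMEscan kinase panel screen.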
row,SMILES,%Inh
1,NCCNS(=O)(=O)c1ccc(-c2ccnc3[nH]ccc23)cc1 [GSK977617],31% and 11%
2,CC(C)(CN)c1nc(-c2ccc(Cl)c(O)c2)c(-c2ccncc2)[nH]1.O=C(O)C(F)(F)F [SB-477794],95.3% and 94.8%
3,Cl.Cl.Cl.Fc1ccc(-c2ncn(C3CCNCC3)c2-c2ccnc(Nc3ccccc3)n2)cc1 [SB-238039],60% and 41%

# Same assay, conditions: concentration: 1 μM, replicates: in singlicate; n = 1
row,SMILES,%Inh [%]
1,N#Cc1c(N2CCOCC2)sc(-c2ccn[nH]2)c1-c1ccc(Cl)cc1,22
2,c1ccc(-c2cc(-c3c[nH]nc3-c3ccccn3)ccn2)cc1 [GW576604],9
3,O=C(NCCCN1CCOCC1)c1cccc(Nc2nccc(Nc3ccc(Oc4ccccc4)cc3)n2)c1 [GW663929],93.4
4,CCCCCc1nc2c(N)ncnc2n1CCCCC [SKF-97255],7
5,Cc1c(Cn2c(C)nn3c(=O)cc(N4CCOC(C)C4)nc23)cccc1C(F)(F)F (centres unmarked) [GSK2344444],0
6,O=C(NCCNc1ccnc(Nc2ccc(F)cc2)n1)c1cc2ccccc2s1 [GSK1379874],15
7,CC(C)Oc1ccc2c(-c3ccnc(Nc4ccc(N5CCN(C)CC5)cc4)n3)cnn2n1 [GW696155],57
8,COc1cc2c(cc1OCCN1CCN(C)CC1)ncc1c3ccc(C#N)cc3[nH]c21,0
9,CC(=O)Nc1ccc(COc2ccc(Nc3ccnc4cc(-c5ccccn5)ccc34)cc2)cc1.Cl [GW440148],36
10,CC(C)(C)n1cnc2c(N)ncnc21 [SKF-97359],8
11,CN(C1=C(c2ccccc2)C(=O)NC1=O)c1ccccc1 [SB-334860],17
12,Cl.Nc1ncnc2occ(-c3ccc(NC(=O)Nc4cc(C(F)(F)F)ccc4F)cc3)c12 [SB-707548],41
13,NS(=O)(=O)c1cccc(-c2ccc3nccc(-c4cccc(S(N)(=O)=O)c4)c3c2)c1 [GW867253],0
14,NS(=O)(=O)c1cccc(-c2ccc3ncc(N4CCOCC4)nc3c2)c1 [GSK1535721],27
15,COc1ccc(CNC(=O)NC2CCN(c3ccnc(Nc4ccc(OC)cc4)n3)C2)cc1 (centres unmarked) [GSK1379727],26
16,Cc1nnc(-c2ccc(C)c(-c3ccc(C(=O)Nc4ccc(NS(C)(=O)=O)cc4)cc3)c2)o1 [GW702865],24

row,SMILES,%Inh [%]
1,Cc1nnc(-c2ccc3occ(-c4ccc(C(C)O)cc4)c3c2)o1 (centres unmarked),11
2,[2H]C([2H])(c1cccc(C(F)(F)F)c1C)n1ccn2c(=O)nc(N3CCOCC3)cc12 [GSK2336394],12
3,NCC(NC(=O)c1cc(-c2cn[nH]c2)c(-c2ccnc3[nH]ccc23)s1)c1ccccc1.O=C(O)C(F)(F)F.O=C(O)C(F)(F)F (centres unmarked) [GSK1325775],0
4,O=C(NCCNc1ccnc(Nc2ccc(F)cc2)n1)Nc1ccccc1F [GSK1379880],3
5,COc1ccc(S(=O)(=O)NC2CCN(c3cc(C)nc(Nc4cccc(C#N)c4)n3)CC2)cc1.O=C(O)C(F)(F)F [GSK1653539],33
6,O=C1NC(=O)C(N2CCc3ccccc32)=C1c1cccc(Cl)c1 [SB-408010],22
7,O=c1cc(N2CCOCC2)nc2n(Cc3cccc(Cl)c3Cl)c(C3CC3)nn12 [GSK2358994],9
8,O=c1cc(N2CCOCC2)nc2n(Cc3cccc(F)c3)ccn12 [GSK2297430],32
9,CSc1ccc(-c2cc3ncnc(SCC(=O)O)c3s2)cc1,23
10,O=C(c1ccc(-c2cc(-c3c[nH]nc3-c3ccccn3)ccn2)cc1)N1CCOCC1 [GW812171],0
11,COc1ccc(Nc2nccc(N3CCC(NC(=O)Nc4cc(C)ccc4C)C3)n2)cc1 (centres unmarked) [GSK1379741],5
12,Fc1ccc(-c2nn3c(OCC(F)(F)F)cccc3c2-c2ccncc2)cc1 [GW514784],18
13,N#Cc1ccc(-c2cc(-c3c[nH]nc3-c3ccccn3)ccn2)cc1 [GW693028],21
14,COc1cc2ncn(-c3cc(OCc4sccc4Cl)c(C(N)=O)s3)c2cc1OC [GSK448459],9
15,NS(=O)(=O)CCc1cccc(Nc2nccc(-c3c(-c4cccc(NC(=O)c5c(F)cccc5F)c4)nn4ccccc34)n2)c1 [GSK336735],98.8
16,O=C(Nc1n[nH]c2cc(-c3cccc(F)c3)ccc12)C1CC1 [SB-735464],33

# Test system: FLT1
# Conditions: concentration: 1 μM, replicates: in singlicate; 1 µM; n = 1
row,SMILES,%Inh
1,NCCNS(=O)(=O)c1ccc(-c2ccnc3[nH]ccc23)cc1 [GSK977617],60% and 33%
2,CC(C)(CN)c1nc(-c2ccc(Cl)c(O)c2)c(-c2ccncc2)[nH]1.O=C(O)C(F)(F)F [SB-477794],82% and 80%
3,Cl.Cl.Cl.Fc1ccc(-c2ncn(C3CCNCC3)c2-c2ccnc(Nc3ccccc3)n2)cc1 [SB-238039],7% and 25%
